This passage reports outcome and AC50 results from PubChem BioAssay (EPA / NIEHS).

The structures appear in SMILES notation. Results filed as inconclusive are left out. Activity calls are given as the source filed them. How the source made its calls: active means hit-call score of the fitted dose curve at least 0.9, where 1 is the maximum; inconclusive means response in the unintended direction; inactive means score below 0.9.

A word on the AC50: it is the concentration at which the activity in the assay is half-maximal.

Chain of Hepatocyte nuclear factor 4-alpha (Homo sapiens) (P41235 whole entry, looked up): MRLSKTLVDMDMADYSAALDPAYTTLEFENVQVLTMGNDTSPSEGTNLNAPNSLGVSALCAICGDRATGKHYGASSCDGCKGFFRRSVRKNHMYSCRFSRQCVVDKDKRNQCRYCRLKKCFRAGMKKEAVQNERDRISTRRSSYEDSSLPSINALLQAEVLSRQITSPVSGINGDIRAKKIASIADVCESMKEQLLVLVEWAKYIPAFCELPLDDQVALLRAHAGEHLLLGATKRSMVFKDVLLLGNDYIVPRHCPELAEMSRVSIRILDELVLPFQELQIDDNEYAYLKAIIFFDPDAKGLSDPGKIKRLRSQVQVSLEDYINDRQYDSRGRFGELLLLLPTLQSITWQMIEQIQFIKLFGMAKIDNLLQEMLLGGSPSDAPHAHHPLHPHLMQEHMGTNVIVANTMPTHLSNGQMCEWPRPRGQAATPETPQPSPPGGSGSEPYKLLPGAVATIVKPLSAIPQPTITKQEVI

The assay concerns the target Hepatocyte nuclear factor 4-alpha (Homo sapiens) (UniProt P41235). Kind of assay: ATG_HNF4a_TRANS: Attagene TRANS-FACTORIAL HepG2 Assay for human Hepatocyte Nuclear Factor 4 alpha (HNF4a) (AID 2282982). Conditions: HepG2 HNF4a transactivation reporter, mRNA readout. As to the method:
ATG_TRANS is a cell-based, multiplexed-readout assay that uses HepG2, a human liver cell line, with measurements taken at 24 hours after chemical dosing in a 24-well plate.ATG_HNF4a_TRANS is one of 30 assay component(s) measured or calculated from the ATG_TRANS assay. It is designed to make measurements of mRNA induction, a form of inducible reporter, as detected with fluorescence intensity signals by Reverse transcription polymerase chain reaction (RT-PCR) and Capillary electrophoresis technology.Data from the assay component ATG_HNF4a_TRANS was analyzed into 1 assay endpoint. This assay endpoint, ATG_HNF4a_TRANS, was analyzed in the positive analysis fitting direction relative to DMSO as the negative control and baseline of activity. Using a type of inducible reporter, measures of mRNA for gain-of-signal activity can be used to understand the reporter gene at the transcription factor-level as they relate to the gene HNF4A. Furthermore, this assay endpoint can be referred to as a primary readout, because this assay has produced multiple assay endpoints where this one serves a reporter gene function. To generalize the intended target to other relatable targets, this assay endpoint is annotated to the nuclear receptor intended target family, where the subfamily is orphan.
Human liver HepG2 cells are transiently transfected with multiple reporter transcription units (MRTUs) in 6-well plates using FuGene 6 reagent (Roche; 3 ml FuGene/1 mg DNA). The MRTU constructs are regulated by a cis-regulating element (promoter). […] A major difference between the CIS and TRANS system is that in CIS activities of endogenous TFs are measured, whereas the TRANS assay evaluates changes in activities of exogenous, chimeric NR-Gal4 proteins. […] At the end of 24 hour incubation, total RNA was isolated using TriZol reagent (Invitrogen). The isolated RNA is then reverse-transcribed using oligo(dT) primer and Mo-MLV reverse transcriptase (Invitrogen) with DNAse I (Ambion) treatment for 30 min. The one-tenth of the produced cDNA was amplified by PCR using Taq DNA polymerase (Invitrogen) and two reporter sequence-specific primers. The PCR products were fluorescently labeled by primer extension with 6-arboxyfluorescein (6-FAM) 5'-labeled reporter sequence-specific primer (2 min at 95 C, 20 s at 68 C and 10 min at 72 C) and these products were digested with 5U of HpaI (New England Biolabs) for 2h at 37 C. The fragments were purified using Qiaquick PCR columns (Qiagen), analyzed on an ABI 3130xL genetic analyzer (Applied Biosystems) with peak positions identified by using a set of X-rhodamine (ROX)-labeled MapMarker1000 molecular weight standards (BioVentures). The raw capillary electrophoresis data was processed using Attagraph software (Attagene).
As to `CCCCC(CC)COC(=O)Cl` (stereo not given), the molecule was called inactive.

Regarding `CCN(CC)C(=O)C(Cl)=C(C)OP(=O)(OC)OC`, the outcome was inactive.

`Clc1cnc(Oc2ccc(Oc3ncc(Cl)cc3Cl)cc2)c(Cl)c1`: the outcome was inactive.

Regarding `O=c1nc(O)n(Cl)c(=O)n1Cl`, the molecule was called inactive.

As for `CCN(N=O)C(N)=O`, the outcome was inactive.

Regarding `COC(=O)c1cc(Oc2ccc(Cl)cc2Cl)ccc1[N+](=O)[O-]`, the result was inactive.

In the case of `C[C@@H]1O[C@@H](O[C@H]2C[C@@H](O)[C@]3(CO)[C@H]4[C@H](O)C[C@]5(C)[C@@H](C6=CC(=O)OC6)CC[C@]5(O)[C@@H]4CC[C@]3(O)C2)[C@H](O)[C@H](O)[C@H]1O`, the molecule was called inactive.

Take `CC(=O)C(F)(F)C(F)(F)F`: the outcome was inactive.

Take `CC(F)(F)CC(F)(F)F`: the call was inactive.

As to `CN(CCCC(O)c1cccnc1)N=O` (stereo not given), the molecule was called inactive.

Consider `CCOP(=S)(OCC)OP(=S)(OCC)OCC`, for which the molecule was called inactive.

Turning to `N#CS`, the molecule was called inactive.

With `CC(C)[C@H](C(=O)OC(C#N)c1cccc(Oc2ccccc2)c1)c1ccc(OC(F)F)cc1` (stereo not given in full), the call was inactive.

For the molecule `Cc1ccc(CCl)cc1`, the molecule was classed as inactive.

`Nc1c(Oc2ccccc2)cc(O)c2c1C(=O)c1ccccc1C2=O`: the call was inactive.

Consider `COC(F)(C(F)(F)C(F)(F)F)C(F)(C(F)(F)F)C(F)(F)F` (stereo not given), for which the molecule was called inactive.

As to `C=CC(F)(C(F)(F)F)C(F)(F)C(F)(F)F` (stereo not given), the molecule was classed as inactive.

Regarding `c1cc[c]([Sb]([c]2ccccc2)[c]2ccccc2)cc1`, the molecule was classed as inactive.

For `Clc1cc(C(Cl)(Cl)Cl)cnc1Cl`, the outcome was inactive.

In the case of `O=C/C(Cl)=C(/Cl)C(=O)O`, the molecule was classed as inactive.

Consider `CC(=Cc1ccccc1)[N+](=O)[O-]`, for which the result was inactive.

With `C=CCOC(N)=O`, the result was inactive.

Take `Brc1ccc(Oc2c(Br)cc(Br)cc2Br)c(Br)c1`: the outcome was inactive.

Take `CCOc1cc(C=O)ccc1O`: the outcome was inactive.

Regarding `O=S(=O)(F)C(F)(F)C(F)(F)C(F)(F)C(F)(F)F`, the molecule was called inactive.

With `CC(C=O)Cc1ccc2c(c1)OCO2` (stereo not given), the result was inactive.

On to `CCC[CH2][Sn]([Cl])([Cl])[CH2]CCC`, for which the molecule was classed as inactive.

Take `Cc1ccc2nc3sc(=O)sc3nc2c1`: the AC50 was 6.47 µM (active).

For `OC[P+](CO)(CO)CO`, the result was inactive.

In the case of `CCOC(=O)CCN(SN(C)C(=O)Oc1cccc2c1OC(C)(C)C2)C(C)C`, the molecule was called inactive.

As for `Nc1ccc(N)cc1`, the result was inactive.

Turning to `C=C(C)C(=O)OCCCCOC(=O)C(=C)C`, the call was inactive.

For `O=C(NC(=O)c1c(F)cccc1F)Nc1cc(Cl)c(F)c(Cl)c1F`, the result was inactive.

As to `NC(=O)CCl`, the call was inactive.

For `Brc1ccc(Br)cc1`, the molecule was called inactive.

Consider `C=CC(=O)NC(C)(C)CC(C)=O`, for which the result was inactive.

For the molecule `CCOCn1c(-c2ccc(Cl)cc2)c(C#N)c(Br)c1C(F)(F)F`, the molecule was classed as inactive.

In the case of `[F][Sn]([c]1ccccc1)([c]1ccccc1)[c]1ccccc1`, the outcome was inactive.

Turning to `CCCCOP(=O)(CCCC)OCCCC`, the molecule was classed as inactive.

As for `CN(C)C(=S)S`, the molecule was classed as inactive.
